Screening results as filed in PubChem BioAssay.
The entries come from a sample that favours hits as a whole.
nsP2pro primary – Primary qHTS for inhibitors of NSP2Pro chikungunya virus (CHIKV) | Polyprotein P1234 (Chikungunya virus (strain S27-African prototype)), Q8JUX6 | FRET peptide cleavage, nsP2pro, fluorescence 1 h | Potency, µM (doses to about 24.9 µM), for inactives: top-dose activity change, negative = inhibition, usual class: inhibitors | 1.1% of 31,000 active | AID 1964107, 2024; further: nearly all actives have a fitted effect of over 60% in size
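Purified recombinant nsP2pro (150 nM final) in 10 mM Tris-HCl pH 8.0 with 0.01% Tween 20 was preincubated 15 min at room temperature with compound (7 concentrations, up to 25 uM). FRET peptide 2 substrate (2.5 uM final) was then added; fluorescence was read after 1 h.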
nsP2 cell sec – Secondary cell base assay for inhibitors of NSP2Pro Chikungunya virus (CHIKV); shares compounds with nsP2pro primary; cell-based CHIKV nsP2 protease reporter assay; Potency, µM (series often up to 51.1 µM), for the others: at the top dose activity change, negative = inhibition, most hits filed as inhibitors; 10% of 450 active; AID 1964100, 2024; further: nearly all actives have a fitted effect of over 70% in size
CHIKV NSP2 FL – Selectivity profile for inhibitors of NSP2Pro chikungunya virus (CHIKV): Full length NSP2 enzyme counterscreen (CHIKV-NSP2). Full-length CHIKV NSP2 protease enzymatic counterscreen. 39% of 410 active. shares compounds with nsP2pro primary. Potency, µM (series often up to 50.7 µM), without a hit: top-dose activity change, negative = inhibition, usual class: inhibitors; further: nearly all actives have a fitted effect of over 65% in size
Furin counterscr – Selectivity profile for inhibitors of NSP2Pro chikungunya virus (CHIKV): Human furin counterscreen; shares compounds with nsP2pro primary; Recombinant human furin enzymatic counterscreen, fluorogenic substrate; Potency, µM (titrated, usually from 50.6 µM), for the others: top-dose activity change, negative = inhibition, actives largely listed as inhibitors; 6% of 410 active; AID 1964102, 2024
nsP2 NS23 pep – Selectivity profile for inhibitors of NSP2Pro chikungunya virus (CHIKV): Endogenous NS2/3 peptide Counterscreen | Potency, µM (highest dose often 51 µM), for inactives: at the highest dose activity change, negative = inhibition, actives largely listed as inhibitors | 34% of 410 active | shares compounds with nsP2pro primary | Purified CHIKV nsP2 protease, endogenous NS2/3 peptide cleavage; further: nearly all actives have a fitted effect of over 55% in size
Papain cs – Selectivity profile for inhibitors of NSP2Pro chikungunya virus (CHIKV): Papain Counterscreen | purified papain protease activity, enzymatic inhibition | 5% of 410 active | shares compounds with nsP2pro primary | Potency, µM (doses to about 51 µM), inactives show at the highest dose activity change, negative = inhibition, usual class: inhibitors | AID 1964104, 2024
nsP2pro conf qHTS – Confirmatory qHTS for inhibitors of NSP2Pro chikungunya virus (CHIKV); AID 1964105, 2024; Potency, µM (doses to about 25.5 µM), inactives show at the top dose activity change, negative = inhibition, usual class: inhibitors; CHIKV nsP2 protease enzymatic activity, qHTS; 43% of 410 active; shares compounds with nsP2pro primary; further: nearly all actives have a fitted effect of over 75% in size
HCV NS3 4A cs – Selectivity profile for inhibitors of NSP2Pro chikungunya virus (CHIKV): NS34A-HCV Counterscreen. shares compounds with nsP2pro primary. Potency, µM (titrated, usually from 50.9 µM), usual class: inhibitors. 20% of 410 active. HCV NS3/4A protease biochemical counterscreen; further: nearly all actives have a fitted effect of over 55% in size
Active calls of the source: *; i = inactive; ? = inconclusive; . = not tested or not shown; ! = not active in a repeat; [ ] = another dose, or the depositor's remark. The call rests on the fitted dose curve. On the % scale 0 is the no-effect control and ±100 the full control effect; potency means the concentration at half of the fitted maximal effect.

SMILES	nsP2pro primary	others
Cc1ccc(C#Cc2cc(-c3nn(-c4nc(C(=O)O)cs4)c(CC4CC4)c3Cc3ccc(S(N)(=O)=O)c(F)c3)ccc2F)o1	4µM*	nsP2 cell sec=0.13µM*;CHIKV NSP2 FL=?;Furin counterscr=-22%;nsP2 NS23 pep=56%;Papain cs=23µM*;nsP2pro conf qHTS=-52%;HCV NS3 4A cs=i
O=C(Nc1cc(C(F)(F)F)cc(C(F)(F)F)c1)Nc1nnc(-c2ccncc2)s1	-4%
COc1ccc(C(=O)N2CCC(C(=O)Nc3ccc(Cl)cc3)CC2)cc1	-16%
C[C@]1(Cn2ccnn2)[C@H](C(=O)O)N2C(=O)C[C@H]2S1(=O)=O	0%
CSc1nc2c(c(=O)[nH]1)C(c1cccc(F)c1F)CC(=O)N2 (centres undefined)	-27%
COC(=O)[C@H](CC1C=NC=N1)NCC12CC3CC(CC(C3)C1)C2 (some centres undefined)	-5%
O=C(c1ccc(Cl)cc1)N1CC(CO)C2(CCNCC2)C1 (centres undefined)	7.9µM*
CCOc1ccc(NC(=O)NCCCN2CCN(c3ccc(OC)cc3)CC2)cc1	-11%
Cn1cc([C@@H](NC(=O)CCc2ccc(=O)[nH]n2)C2CC(O)C2)cn1 (some centres undefined)	i
COc1ccc(C2=Nn3c(nnc3-c3cccc(OC)c3OC)SC2)cc1OC	-4%
COc1ccc(-c2ccc3nc(-c4ccc(F)c(F)c4)oc3c2)c(OC)c1OC	-1%
COc1cccc(C(=O)NC(c2ccc(Cl)cc2)c2cc(Cl)c3cccnc3c2O)c1 (centres undefined)	13%
O=C(Nc1ccc(Cl)cc1)N1CCC(c2ccccc2)C1 (centres undefined)	-10%
O=Nc1c(-c2c(O)[nH]c3ccc(F)cc23)[nH]c2ccccc12	-1%
c1ccc2cc(-c3nc(C4CCOC4)no3)ncc2c1 (centres undefined)	4%
CN(C)C[C@@H]1CN(C)C[C@H]1NS(=O)(=O)c1ccccc1F	-6%
COc1cccc2sc(N(Cc3cccnc3)C(=O)C3COc4ccccc4O3)nc12 (centres undefined)	-16%
CCc1ccccc1NC(=O)CCCN1C(=O)COc2ccc(C)cc21	-14%
C[C@H](NC(=O)[C@H](Cc1ccccc1)NC(=O)OCc1ccccc1)C(=O)CF	?	nsP2 cell sec=-6%;CHIKV NSP2 FL=?;Furin counterscr=1%;nsP2 NS23 pep=-10%;Papain cs=0.046µM*;nsP2pro conf qHTS=?;HCV NS3 4A cs=i
COc1ccccc1NC(=O)N1CCN(Cc2nc3ccc(C)cc3o2)CC1	-17%
CCOC(=O)c1ccoc1-c1ccc2ncnc(NCc3csc(C)n3)c2c1	-1%
CCOC(=O)c1ccc(NC(=O)CCc2c(C)nc3c(c(C)nn3C(C)(C)C)c2C)cc1	-11%
Oc1ccc(CCNCCCCCCNCCc2ccccc2)cc1O	-13%
Cc1cc(C(=O)CN2CCCC2)c(C)n1-c1ccc(F)cc1	5.6µM*!	nsP2 cell sec=-13%;CHIKV NSP2 FL=14%;Furin counterscr=-7%;nsP2 NS23 pep=-14%;Papain cs=-19%;nsP2pro conf qHTS=-1%;HCV NS3 4A cs=i
CC(=O)Nc1ccc(S(=O)(=O)Nc2cccc3cccnc23)cc1	i
SMILES	nsP2pro primary	others
COc1ccc(C(C)NC(=O)c2c(C)sc3ccn(C)c(=O)c23)cc1 (centres undefined)	i
CCCSc1ncc(Cl)c(C(=O)N(Cc2ccc(Cl)cc2)Cc2ccco2)n1	37%
O=C(O)CC(O)C(=O)O (centres undefined)	-18%
CCCN1CCN(CCCNC(=O)c2cc3c(Cl)nc4ccccc4c3s2)CC1	58%
CCc1ccc(NC(=O)Cn2c(=O)c3cc(Cl)ccc3n3nncc23)cc1	-15%
O=C(Nc1ccc(OC(F)(F)F)cc1)c1cc(-c2ccc(Cl)cc2)on1	-15%
CC(C)=CCC1C(=O)N(c2ccccc2)N(c2ccccc2)C1=O	-4%
O=C(c1c[nH]c(=O)[nH]1)N1CC[C@@H]2[C@@H](CCC(=O)N2CC2CCNCC2)C1	-11%
Cc1cnn(C(C)C(=O)N2CCC3(CCC(=O)N(C4CC4)C3)CC2)c1 (centres undefined)	-2%
Cc1ccc(CNS(=O)(=O)c2ccc3[nH]c4c(c3c2)CCCC4)cc1	-16%
Cc1ccc(-c2cc(C(=O)Nc3ccc(-c4nn[nH]n4)cc3)c3ccccc3n2)cc1C	i
O=C(Nc1ccc(N2CCN(CCOc3ccc(Cl)cc3)CC2)c(C(=O)O)c1)c1ccc(F)cc1	3.5µM*	nsP2 cell sec=2%;CHIKV NSP2 FL=3.3µM*;Furin counterscr=?;nsP2 NS23 pep=8.2µM*;Papain cs=16%;nsP2pro conf qHTS=7.1µM*;HCV NS3 4A cs=2.1µM*
COc1cc2c(cc1OC)-c1cc3ccc(OC)c(OC)c3c[n+]1CC2	.	nsP2 cell sec=3%;CHIKV NSP2 FL=?;Furin counterscr=-23%;nsP2 NS23 pep=?;Papain cs=?;nsP2pro conf qHTS=?;HCV NS3 4A cs=i
COc1ccc(-c2ccc3nc(-c4ccc(C)c(F)c4)oc3c2)c(OC)c1OC	0%
